Reference: PubChem BioAssay (Tox21)
Results filed as inconclusive are left out. Where a call stands in place of a potency, no number is given. Active and inactive are the calls of the source. Calls come from the whole dose curve; as a rule, active = well fitted curve in the direction sought with a large enough effect in the repeat runs; inconclusive = weak or mixed curves; inactive = no such curve, though single readings can be large; an effect the other way counts as inactive or inconclusive.

Legend:
[1] = molecular target: Cytochrome P450 2C19 (Homo sapiens) (UniProt P33261); assay: Cytochrome P450 Family 2 Subfamily C Member 19 (CYP2C19) small molecule antagonists: luciferase reporter qHTS assay (AID 1671197); conditions: P450-Glo CYP2C19 enzyme, luciferin luminescence, 1 h; series mostly up to 115 µM; note: nearly all actives have a fitted effect of over 65% in size; note: potency is the fitted concentration of half-maximal effect
Outline: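 First, compounds are pinned into enzyme-substrate mix and held 10 min at room temperature. Second, NADPH regeneration solution is added and plates incubate 1 h at 37C. Third, detection reagent is added and luminescence read after 20 min.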

[2] = molecular target: Cytochrome P450 2C9 (Homo sapiens) (UniProt P11712); assay: Cytochrome P450 Family 2 Subfamily C Member 9 (CYP2C9) small molecule antagonists: luciferase reporter qHTS assay (AID 1671198); conditions: P450-Glo CYP2C9 enzyme assay, luciferin luminescence; series mostly up to 115 µM; note: nearly all actives have a fitted effect of over 50% in size; note: potency is the fitted concentration of half-maximal effect
Outline: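 P450-Glo proluciferin substrate with CYP2C9 enzyme; 10 min RT preincubation, then NADPH regeneration 1 h at 37C; luciferin detection reagent 20 min RT, luminescence in relative luminescence units.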

[3] = molecular target: Cytochrome P450 1A2 (Homo sapiens) (UniProt P05177); assay: Cytochrome P450 Family 1 Subfamily A Member 2 (CYP1A2) small molecule antagonists: luciferase reporter qHTS assay (AID 1671199); conditions: P450-Glo CYP1A2 enzyme, luciferin luminescence, 1 h; series mostly up to 115 µM; note: nearly all actives have a fitted effect of over 50% in size; note: potency is the fitted concentration of half-maximal effect
Outline: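 Luminescence from luciferin formed by CYP1A2 from a proluciferin substrate, read 20 min after detection reagent. Compound was pre-incubated 10 min with enzyme-substrate, and reaction started with NADPH regeneration solution for 1 h at room temperature; furafylline control.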

[4] = molecular target: Voltage-gated inwardly rectifying potassium channel KCNH2 (Homo sapiens) (UniProt Q12809); assay: Human Ether-a-go-go-Related Gene (hERG) channel small molecule antagonists: fluorescence cell-based qHTS assay (AID 1671200); conditions: hERG-U2OS cells, FluxOR thallium flux fluorescence; series mostly up to 76.8 µM;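 note: hERG-expressing U2OS cells given a thallium stimulus after FluxOR II dye loading; nearly all actives have a fitted effect of over 50% in size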
Outline: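 U2OS cells expressing the channel were plated at 1000 cells/well, incubated overnight at 37 C, then loaded with FluxOR II thallium-sensitive dye for 1 h at room temperature in the dark, with a further 10 min at room temperature before stimulation.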

[5] = molecular target: Cytochrome P450 3A4 (Homo sapiens) (UniProt P08684); assay: Cytochrome P450 Family 3 Subfamily A Member 4 (CYP3A4) small molecule antagonists: luciferase reporter qHTS assay (AID 1671201); conditions: P450-Glo CYP3A4 enzyme, luciferin luminescence, 1 h; series mostly up to 115 µM; note: nearly all actives have a fitted effect of over 50% in size; note: potency is the fitted concentration of half-maximal effect
Outline: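 P450-Glo CYP3A4 system with proluciferin substrate; compounds preincubated 10 min RT with enzyme-substrate mix, then NADPH regeneration added for 1 h RT. Detection reagent 20 min, luminescence read as relative luminescence units.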

Voltage-gated inwardly rectifying potassium channel KCNH2 (Homo sapiens), sequence (Q12809 whole entry, looked up): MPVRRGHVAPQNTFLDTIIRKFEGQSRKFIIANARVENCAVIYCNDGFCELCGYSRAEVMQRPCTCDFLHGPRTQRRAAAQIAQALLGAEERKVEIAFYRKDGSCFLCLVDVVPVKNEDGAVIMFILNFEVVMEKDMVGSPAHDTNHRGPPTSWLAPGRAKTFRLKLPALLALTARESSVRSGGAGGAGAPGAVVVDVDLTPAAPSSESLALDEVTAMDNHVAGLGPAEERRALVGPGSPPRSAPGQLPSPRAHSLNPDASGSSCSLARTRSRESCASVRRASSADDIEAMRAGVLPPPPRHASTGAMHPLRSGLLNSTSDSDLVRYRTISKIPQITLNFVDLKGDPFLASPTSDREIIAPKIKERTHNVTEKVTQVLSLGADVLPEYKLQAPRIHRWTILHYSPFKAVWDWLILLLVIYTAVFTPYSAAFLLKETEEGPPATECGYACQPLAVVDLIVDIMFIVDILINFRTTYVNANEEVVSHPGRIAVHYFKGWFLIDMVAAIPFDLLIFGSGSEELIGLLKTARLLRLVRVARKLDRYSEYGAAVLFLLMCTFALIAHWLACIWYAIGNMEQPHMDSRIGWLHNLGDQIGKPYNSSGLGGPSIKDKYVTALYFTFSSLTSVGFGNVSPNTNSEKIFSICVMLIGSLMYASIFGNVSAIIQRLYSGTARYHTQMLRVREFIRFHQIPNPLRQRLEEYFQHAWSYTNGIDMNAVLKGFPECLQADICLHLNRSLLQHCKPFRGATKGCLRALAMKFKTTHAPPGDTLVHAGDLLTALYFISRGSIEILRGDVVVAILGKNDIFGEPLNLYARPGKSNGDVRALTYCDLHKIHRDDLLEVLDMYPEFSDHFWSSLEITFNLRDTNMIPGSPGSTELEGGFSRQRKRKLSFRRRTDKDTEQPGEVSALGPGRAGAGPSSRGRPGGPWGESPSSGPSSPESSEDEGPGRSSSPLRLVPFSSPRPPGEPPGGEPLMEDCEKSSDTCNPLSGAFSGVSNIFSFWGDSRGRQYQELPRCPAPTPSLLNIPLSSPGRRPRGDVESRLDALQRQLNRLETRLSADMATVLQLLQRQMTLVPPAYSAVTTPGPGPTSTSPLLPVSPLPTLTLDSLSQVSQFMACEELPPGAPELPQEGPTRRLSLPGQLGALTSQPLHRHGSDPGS
Cytochrome P450 1A2 (Homo sapiens), sequence (P05177 whole entry, looked up): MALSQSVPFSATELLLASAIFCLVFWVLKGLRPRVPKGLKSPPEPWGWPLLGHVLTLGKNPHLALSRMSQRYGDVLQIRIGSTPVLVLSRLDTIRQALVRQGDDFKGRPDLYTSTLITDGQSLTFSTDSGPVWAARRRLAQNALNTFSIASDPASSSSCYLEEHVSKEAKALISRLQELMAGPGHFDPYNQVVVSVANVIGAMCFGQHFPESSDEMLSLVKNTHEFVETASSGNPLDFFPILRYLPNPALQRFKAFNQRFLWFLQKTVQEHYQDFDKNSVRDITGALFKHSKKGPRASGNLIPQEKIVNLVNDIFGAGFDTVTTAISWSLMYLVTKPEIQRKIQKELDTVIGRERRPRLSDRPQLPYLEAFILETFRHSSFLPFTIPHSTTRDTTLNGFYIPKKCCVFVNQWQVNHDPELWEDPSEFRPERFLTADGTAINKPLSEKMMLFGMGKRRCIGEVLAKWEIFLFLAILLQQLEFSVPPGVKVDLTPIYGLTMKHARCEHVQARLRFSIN
Cytochrome P450 2C19 (Homo sapiens), sequence (P33261 whole entry, looked up): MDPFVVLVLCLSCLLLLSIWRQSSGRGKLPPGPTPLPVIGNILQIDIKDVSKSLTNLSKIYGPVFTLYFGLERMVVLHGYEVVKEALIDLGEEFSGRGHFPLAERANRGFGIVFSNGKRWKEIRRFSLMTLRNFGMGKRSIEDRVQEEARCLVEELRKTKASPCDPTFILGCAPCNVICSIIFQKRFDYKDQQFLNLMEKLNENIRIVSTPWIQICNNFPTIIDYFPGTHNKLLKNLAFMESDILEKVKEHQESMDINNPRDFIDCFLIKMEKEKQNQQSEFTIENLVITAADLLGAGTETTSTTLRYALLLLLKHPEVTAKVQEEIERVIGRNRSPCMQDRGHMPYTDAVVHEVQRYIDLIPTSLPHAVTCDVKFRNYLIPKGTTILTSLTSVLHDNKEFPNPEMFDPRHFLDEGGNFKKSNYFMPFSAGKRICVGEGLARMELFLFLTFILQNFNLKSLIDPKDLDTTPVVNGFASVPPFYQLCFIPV
Cytochrome P450 2C9 (Homo sapiens), sequence (P11712 whole entry, looked up): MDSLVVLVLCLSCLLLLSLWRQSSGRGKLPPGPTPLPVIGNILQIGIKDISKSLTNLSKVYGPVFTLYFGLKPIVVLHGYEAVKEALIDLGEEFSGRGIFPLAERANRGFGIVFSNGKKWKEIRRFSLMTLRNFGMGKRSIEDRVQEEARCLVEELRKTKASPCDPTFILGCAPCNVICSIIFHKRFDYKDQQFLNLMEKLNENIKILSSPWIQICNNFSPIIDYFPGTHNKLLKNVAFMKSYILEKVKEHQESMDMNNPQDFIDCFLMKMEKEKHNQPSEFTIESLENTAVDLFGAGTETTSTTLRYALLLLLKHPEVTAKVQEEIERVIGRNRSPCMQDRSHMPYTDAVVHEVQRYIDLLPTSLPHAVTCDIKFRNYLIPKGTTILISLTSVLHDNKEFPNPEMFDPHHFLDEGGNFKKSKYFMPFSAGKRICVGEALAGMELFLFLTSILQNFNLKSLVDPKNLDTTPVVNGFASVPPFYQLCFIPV
Cytochrome P450 3A4 (Homo sapiens), sequence (P08684 whole entry, looked up): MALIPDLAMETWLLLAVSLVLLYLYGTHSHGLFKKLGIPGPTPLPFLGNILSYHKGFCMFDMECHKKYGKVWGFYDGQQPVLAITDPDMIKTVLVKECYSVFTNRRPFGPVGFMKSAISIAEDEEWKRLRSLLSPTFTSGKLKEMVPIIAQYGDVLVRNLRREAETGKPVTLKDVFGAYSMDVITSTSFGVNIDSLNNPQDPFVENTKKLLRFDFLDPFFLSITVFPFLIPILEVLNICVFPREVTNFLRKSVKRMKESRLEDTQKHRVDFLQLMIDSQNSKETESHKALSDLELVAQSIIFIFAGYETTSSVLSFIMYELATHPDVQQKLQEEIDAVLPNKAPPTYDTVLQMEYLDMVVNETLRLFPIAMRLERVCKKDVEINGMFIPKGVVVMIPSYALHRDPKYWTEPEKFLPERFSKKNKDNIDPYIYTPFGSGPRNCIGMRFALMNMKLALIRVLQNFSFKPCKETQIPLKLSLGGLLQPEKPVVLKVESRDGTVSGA

In the case of `CC(=O)O[C@H]1C[C@@H]2CC[C@@H]3[C@H](CC[C@@]4(C)[C@H]3C[C@H]([N+]3(C)CCCCC3)[C@@H]4OC(C)=O)[C@@]2(C)C[C@@H]1N1CCCCC1`, the Potency [1] is reported as “inactive”, the Potency [2] is reported as “inactive” and the Potency [3] is reported as “inactive”. For the same compound, the Potency [4] was “inactive”.
With `COc1ccc([C@@H]2Sc3ccccc3N(CCN(C)C)C(=O)[C@@H]2OC(C)=O)cc1` the Potency [1] was “inactive”, the Potency [2] was “inactive” and the Potency [3] was “inactive”.
For `Cc1cc(CC(=O)O)c(C)n1-c1ccc(Cl)cc1`, the Potency [1] was 7.76 µM (active), the Potency [2] was 15.5 µM (active) and the Potency [3] was “inactive”. The Potency [4] was “inactive”.
In the case of `CCCCCC(CO)CCC` (centres undefined), the Potency [1] is reported as “inactive”, the Potency [2] is reported as “inactive” and the Potency [3] is reported as “inactive”. The Potency [4] was “inactive” and the Potency [5] was “inactive”.
With `CC(=O)c1c(C)c([N+](=O)[O-])c(C(C)(C)C)c([N+](=O)[O-])c1C` the Potency [1] was 31.7 µM (active), the Potency [2] was “inactive” and the Potency [3] was 11.2 µM (active). For the same compound, the Potency [4] was “inactive”.
For `CC(=O)c1ccc2c(c1)[C@H](NC(=O)c1ccc(F)cc1)[C@@H](O)C(C)(C)O2`, the Potency [1] was “inactive”, the Potency [2] was 33.5 µM (active) and the Potency [3] was 33.5 µM (active). For the same compound, the Potency [4] was “inactive” and the Potency [5] was 29.9 µM (active).
`CC(C)(C)C(=O)OCOP(=O)(COCCn1cnc2c(N)ncnc21)OCOC(=O)C(C)(C)C` was tested, and the Potency [1] was “inactive”, the Potency [2] was “inactive” and the Potency [3] was “inactive”. The Potency [4] was “inactive”.
`O=C(c1ccc(O)cc1)c1ccc(O)cc1` was tested, and the Potency [1] was 39.9 µM (active), the Potency [2] was “inactive” and the Potency [3] was 39.9 µM (active). The Potency [4] was “inactive”.
In the case of `C#CCOC(=O)[C@@H](C)Oc1ccc(Oc2ncc(Cl)cc2F)cc1`, the Potency [1] is reported as 17.7 µM (active), the Potency [2] is reported as 31.6 µM (active) and the Potency [3] is reported as 5 µM (active).
For `CCCCCOC(=O)c1ccc(O)cc1`, the Potency [1] was 28.6 µM (active), the Potency [2] was 36 µM (active) and the Potency [3] was 2.55 µM (active).
